For five compounds, outcome and AC50 results are on record in PubChem BioAssay (EPA / NIEHS).

SMILES strings stand for the structures. Records with an inconclusive call do not appear. Activity calls are given as the source filed them. Rule for the calls, unless noted: active = hit-call score of the fitted dose curve at least 0.9, where 1 is the maximum; inactive = score below 0.9.

For experiment [1], the target named is Glucocorticoid receptor (Homo sapiens) (UniProt P04150). The experiment in a line: ATG_GR_TRANS: Attagene TRANS-FACTORIAL HepG2 Assay for human Glucocorticoid Receptor (GR) (AID 2282978; active = hit-call score of the fitted dose curve at least 0.9, where 1 is the maximum;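 note: activators score as hits since higher reporter transcript over DMSO is fitted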). To be noted: HepG2 Attagene TRANS GR reporter, mRNA transcription. Put shortly:
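Multiplexed TRANS reporter system, HepG2; 24 h exposure; RNA → oligo(dT) RT → reporter-specific PCR → 6-FAM primer extension → HpaI cut → CE fluorescence. Gain-of-signal vs DMSO.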

Experiment [2] has as its target Oxysterols receptor LXR-beta (Homo sapiens) (UniProt P55055). The experiment in a line: ATG_LXRb_TRANS: Attagene TRANS-FACTORIAL HepG2 Assay for human Liver X Receptor beta (LXRb) (AID 2282981; active = hit-call score of the fitted dose curve at least 0.9, where 1 is the maximum). The note with it: HepG2 Attagene TRANS GAL4-LXRb reporter, mRNA. Put shortly: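 HepG2 cells transiently transfected with GAL4-UAS reporter units for chimeric NR-Gal4 proteins, dosed for 24 h. Reporter transcripts measured by RT-PCR and capillary electrophoresis; gain-of-signal fitting relative to DMSO.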

In experiment [3] the target is Hepatocyte nuclear factor 4-alpha (Homo sapiens) (UniProt P41235). Nature of the experiment: ATG_HNF4a_TRANS: Attagene TRANS-FACTORIAL HepG2 Assay for human Hepatocyte Nuclear Factor 4 alpha (HNF4a) (AID 2282982; active = hit-call score of the fitted dose curve at least 0.9, where 1 is the maximum). The note with it: HepG2 HNF4a transactivation reporter, mRNA readout. Put shortly: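 HepG2 cells transiently transfected with HNF4a-Gal4 chimera and GAL4-UAS reporter units, dosed for 24 h. Reporter mRNA measured by RT-PCR, fluorescent primer extension and capillary electrophoresis; gain-of-signal fitted relative to DMSO.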

Experiment [4] deals with Nuclear receptor subfamily 4 group A member 2 (Homo sapiens) (UniProt P43354). Nature of the experiment: ATG_NURR1_TRANS: Attagene TRANS-FACTORIAL HepG2 Assay for human Nuclear Receptor Related Protein 1 (NURR1) (AID 2282985; active = hit-call score of the fitted dose curve at least 0.9, where 1 is the maximum). To be noted: HepG2 Attagene TRANS reporter, mRNA readout. Put shortly: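 HepG2 cells transiently transfected with NURR1-Gal4 chimera and GAL4-UAS reporter units; after 24 hr compound exposure, reporter mRNA quantified by RT-PCR and capillary electrophoresis; gain of signal fitted against DMSO.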

Experiment [5] concerns the target Transcriptional activator Myb (Homo sapiens) (UniProt P10242). Nature of the experiment: ATG_Myb_CIS: Attagene CIS-FACTORIAL HepG2 Assay for human Myeloblastosis (Myb) Proto-Oncogene Transcription Factor (AID 2282986). To be noted: HepG2 Attagene CIS-FACTORIAL Myb reporter transcription; actives raise or lower the signal. The procedure, abridged: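 Endogenous transcription factor activity at a Myb-responsive cis element is reported in human liver HepG2 cells after 24 h chemical treatment. Reporter mRNA is detected by RT-PCR and capillary electrophoresis fluorescence, with DMSO as baseline.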

In experiment [6] the target is Nuclear respiratory factor 1 (Homo sapiens) (UniProt Q16656). The experiment in a line: ATG_NRF1_CIS: Attagene CIS-FACTORIAL HepG2 Assay for human Nuclear Respiratory Factor 1 (NRF1) Orphan Gene (AID 2282987). To be noted: HepG2 NRF1 cis-element reporter, Attagene multiplex; actives raise or lower the signal. The procedure, abridged: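 Human hepatoma HepG2 cells carrying transfected promoter-regulated reporter units were incubated with test chemicals for 24 h. Reporter transcripts were measured by RT-PCR plus capillary electrophoresis, and endpoints derived by bidirectional fitting with DMSO as baseline.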

A short description of experiment [7]: ATG_NFI_CIS: Attagene CIS-FACTORIAL HepG2 Assay for human Nuclear Factor I (NFI) (AID 2282989). The note with it: HepG2 cis-regulatory reporter, NFI response element transcription; actives raise or lower the signal. Put shortly: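 Transfected HepG2 liver cells, exposed 24 h, supplied total RNA for oligo(dT) reverse transcription and reporter-specific PCR. Labelled, HpaI-cut fragments were sized by capillary electrophoresis; DMSO set the baseline for bidirectional fitting.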

The target in experiment [8] is Myc proto-oncogene protein (Homo sapiens) (UniProt P01106). Nature of the experiment: ATG_Myc_CIS: Attagene CIS-FACTORIAL HepG2 Assay for human Myelocytomatosis (Myc) Proto-Oncogene Transcription Factor (AID 2282990). The note with it: HepG2, Attagene cis-reporter transcription factor activity; actives raise or lower the signal. Put shortly:
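Fluorescence intensity of reporter-specific cDNA fragments, separated by capillary electrophoresis, gives the signal. Transfected HepG2 cells carrying cis-promoter reporter constructs are incubated with compound for 24 h; DMSO serves as baseline.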

Experiment [9] can be described thus: ATG_NRF2_ARE_CIS: Attagene CIS-FACTORIAL HepG2 Assay for human Nuclear Factor Erythroid 2 Related Factor 2 (NFR2) response to Antioxidant Response Elements (ARE) (AID 2282992).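 For AC50: reporter mRNA level measured by RT-PCR and capillary electrophoresis fluorescence.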 The note with it: HepG2 Attagene ARE/NRF2 reporter, transcription factor activity; actives raise or lower the signal. The procedure, abridged:
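HepG2 cells transiently transfected with multiplexed cis-regulated reporter transcription units measure endogenous transcription factor activity. Reporter mRNA at 24 h is quantified by RT-PCR, fluorescent labelling and capillary electrophoresis, with bidirectional fitting relative to DMSO.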

Experiment [10] is described as follows: ATG_Oct_MLP_CIS: Attagene CIS-FACTORIAL HepG2 Assay for human Octamer-Binding Transcription Factor (Oct) (AID 2282993). To be noted: HepG2 Attagene cis-factorial Oct reporter, mRNA; actives raise or lower the signal. Put shortly:
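Using HepG2 cells bearing transfected cis-reporter constructs, mRNA induction was read after 24 h by fluorescent RT-PCR and capillary electrophoresis, with DMSO defining baseline for gain- or loss-of-signal fits.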

For experiment [11], the target named is Cellular tumor antigen p53 (Homo sapiens) (UniProt P04637). Nature of the experiment: ATG_p53_CIS: Attagene CIS-FACTORIAL HepG2 Assay for human p53 Transcription Factor (AID 2282994). To be noted: HepG2 p53 cis-element reporter, Attagene mRNA; actives raise or lower the signal. The procedure, abridged: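 HepG2 cells transiently transfected with multiplexed cis-regulated reporter transcription units read endogenous TF activity. After 24 h compound exposure, reporter mRNA was quantified by RT-PCR, fluorescent labelling, HpaI digestion and capillary electrophoresis; bidirectional fits versus DMSO baseline.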

A short description of experiment [12]: BSK_3C_TissueFactor: BioMAP Diversity Plus: 3C Assay for Tissue Factor Biomarker Activity (AID 2282997). To be noted: BioMAP 3C HUVEC, tissue factor biomarker readout; actives raise or lower the signal. Put shortly:
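Dosing of human umbilical vein endothelial cells preceded a 24 h incubation. Tissue Factor was then read by ELISA, with increases and decreases both scored relative to DMSO controls.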

Experiment [13] is described as follows: BSK_3C_uPAR: BioMAP Diversity Plus: 3C Assay for Urokinase-type plasminogen activator receptor (uPAR) Biomarker Activity (AID 2282998). The note with it: BioMAP 3C HUVEC, uPAR biomarker ELISA; actives raise or lower the signal. The procedure, abridged:
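In this endothelial cell-based assay, human umbilical vein primary cells were treated with chemicals and harvested at 24 h. uPAR was quantified using ELISA, with gains or losses fitted relative to DMSO controls.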
(ELISA stands for enzyme-linked immunosorbent assay.)

The nature of experiment [14]: BSK_3C_VCAM1: BioMAP Diversity Plus: 3C Assay for Vascular cell adhesion molecule 1 (VCAM1) Biomarker Activity (AID 2282999). To be noted: BioMAP 3C HUVEC, VCAM1 ELISA, cytokine-stimulated; actives raise or lower the signal. The procedure, abridged: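 Human umbilical vein endothelial cells (3C system), biomarker read by ELISA 24 h after dosing; bidirectional fit against DMSO baseline. Cytotoxicity tracked by SRB total-protein staining in parallel cultures at biomarker time.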

The nature of experiment [15]: ATG_Hpa5_TRANS: Attagene TRANS-FACTORIAL HepG2 Assay for human GAL4-Hpa5 Hepatocyte Transcription Factor Basal Promoter (AID 2282975; active = hit-call score of the fitted dose curve at least 0.9, where 1 is the maximum;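 note: hits are increases in reporter mRNA over DMSO baseline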). The note with it: HepG2 Attagene GAL4-Hpa5 transcription reporter. Put shortly: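 Basal-promoter GAL4 background control within the HepG2 trans-factorial panel of transiently transfected reporter units. Reporter mRNA is measured 24 h after dosing by RT-PCR and capillary electrophoresis, fitted for gain of signal versus DMSO.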

The nature of experiment [16]: ATG_NF_kB_CIS: Attagene CIS-FACTORIAL HepG2 Assay for human Nuclear Factor Kappa B (NF-kB) (AID 2282991). To be noted: HepG2 Attagene cis-factorial NF-kB reporter mRNA; actives raise or lower the signal. Put shortly: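 Multiplexed cis-reporter assay in transiently transfected HepG2. 24 h treatment; RNA isolated, RT-PCR, labelled fragments resolved by CE. DMSO baseline.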

Experiment [17] deals with Oxysterols receptor LXR-alpha (Homo sapiens) (UniProt Q13133). The experiment in a line: ATG_LXRa_TRANS: Attagene TRANS-FACTORIAL HepG2 Assay for human Liver X Receptor alpha (LXRa) (AID 2282980; active = hit-call score of the fitted dose curve at least 0.9, where 1 is the maximum). To be noted: HepG2 Attagene TRANS reporter, LXRa transactivation. Put shortly:
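Chemical-induced reporter mRNA measured by RT-PCR with fluorescent labelling and capillary electrophoresis after 24 h dosing of transiently transfected HepG2 cells expressing exogenous NR-Gal4 chimeras; increases scored against DMSO baseline.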

The nature of experiment [18]: ATG_M_32_TRANS: Attagene TRANS-FACTORIAL HepG2 Assay for M32 Transcription Factor (Internal Marker) (AID 2282984; active = hit-call score of the fitted dose curve at least 0.9, where 1 is the maximum). The note with it: HepG2 Attagene TRANS M32 internal marker reporter. The procedure, abridged:
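HepG2 cells transiently transfected with GAL4-UAS reporter units, dosed for 24 hours. Reporter mRNA quantified by RT-PCR, 6-FAM labelling, HpaI digestion and capillary electrophoresis; internal-marker signal fitted upward relative to DMSO.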

Experiment [19] addresses Bile acid receptor (Homo sapiens) (UniProt Q96RI1). The experiment in a line: ATG_FXR_TRANS: Attagene TRANS-FACTORIAL HepG2 Assay for Farnesoid X Receptor (FXR) (AID 2282979; active = hit-call score of the fitted dose curve at least 0.9, where 1 is the maximum;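 note: hits raise reporter mRNA above DMSO so AC50 marks FXR activation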). The note with it: HepG2 Attagene TRANS FXR-GAL4 reporter transcription. Put shortly: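 Reporter transcripts from transfected HepG2 cells were measured 24 h after dosing, using RT-PCR with capillary electrophoresis of 6-FAM-labelled fragments. The read-out reflects activity of exogenous FXR-Gal4 chimera on GAL4-UAS units, with induction relative to DMSO.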

Nuclear receptor subfamily 4 group A member 2 (Homo sapiens), sequence (P43354 whole entry, looked up, the tested form may be a part): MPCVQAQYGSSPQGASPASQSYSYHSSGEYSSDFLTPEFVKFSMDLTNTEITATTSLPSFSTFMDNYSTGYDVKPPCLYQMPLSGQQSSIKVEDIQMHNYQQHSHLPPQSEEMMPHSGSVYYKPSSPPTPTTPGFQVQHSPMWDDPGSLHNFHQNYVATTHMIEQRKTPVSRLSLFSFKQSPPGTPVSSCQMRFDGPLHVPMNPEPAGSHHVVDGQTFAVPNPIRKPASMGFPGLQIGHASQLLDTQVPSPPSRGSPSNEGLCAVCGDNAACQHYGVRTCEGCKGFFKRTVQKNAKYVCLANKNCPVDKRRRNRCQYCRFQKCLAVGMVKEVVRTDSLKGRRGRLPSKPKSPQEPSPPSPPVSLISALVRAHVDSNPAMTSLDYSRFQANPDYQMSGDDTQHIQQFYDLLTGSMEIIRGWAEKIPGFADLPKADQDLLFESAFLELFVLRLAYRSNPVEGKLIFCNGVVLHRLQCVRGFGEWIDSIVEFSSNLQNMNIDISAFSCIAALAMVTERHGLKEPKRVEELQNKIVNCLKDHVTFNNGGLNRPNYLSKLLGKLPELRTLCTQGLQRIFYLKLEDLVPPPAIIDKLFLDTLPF
Oxysterols receptor LXR-beta (Homo sapiens), sequence (P55055 whole entry, looked up, the tested form may be a part): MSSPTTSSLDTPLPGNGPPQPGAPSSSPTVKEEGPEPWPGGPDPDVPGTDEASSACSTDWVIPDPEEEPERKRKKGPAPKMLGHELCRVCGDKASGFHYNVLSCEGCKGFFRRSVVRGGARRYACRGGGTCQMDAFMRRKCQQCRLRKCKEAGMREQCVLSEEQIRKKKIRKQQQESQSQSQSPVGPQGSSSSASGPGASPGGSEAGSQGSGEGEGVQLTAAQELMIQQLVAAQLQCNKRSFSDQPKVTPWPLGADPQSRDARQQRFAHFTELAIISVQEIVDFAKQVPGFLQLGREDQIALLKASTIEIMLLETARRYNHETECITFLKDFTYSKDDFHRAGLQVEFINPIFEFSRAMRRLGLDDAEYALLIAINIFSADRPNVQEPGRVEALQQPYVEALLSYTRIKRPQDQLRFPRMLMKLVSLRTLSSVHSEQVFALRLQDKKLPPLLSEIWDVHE
Myc proto-oncogene protein (Homo sapiens), sequence (P01106 whole entry, looked up, the tested form may be a part): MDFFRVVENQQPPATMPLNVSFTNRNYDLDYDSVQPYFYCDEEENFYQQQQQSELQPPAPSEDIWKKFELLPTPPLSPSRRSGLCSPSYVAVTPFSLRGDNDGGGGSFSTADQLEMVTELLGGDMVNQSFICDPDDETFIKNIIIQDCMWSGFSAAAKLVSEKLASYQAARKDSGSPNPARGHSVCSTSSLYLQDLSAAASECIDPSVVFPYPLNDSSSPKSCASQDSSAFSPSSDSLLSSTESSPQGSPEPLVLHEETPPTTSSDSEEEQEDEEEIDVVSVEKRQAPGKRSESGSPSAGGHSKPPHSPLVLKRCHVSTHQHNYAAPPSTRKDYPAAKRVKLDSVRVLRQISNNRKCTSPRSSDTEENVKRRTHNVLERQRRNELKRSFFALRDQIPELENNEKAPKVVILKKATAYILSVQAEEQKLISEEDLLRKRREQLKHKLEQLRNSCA
Oxysterols receptor LXR-alpha (Homo sapiens), sequence (Q13133 whole entry, looked up, the tested form may be a part): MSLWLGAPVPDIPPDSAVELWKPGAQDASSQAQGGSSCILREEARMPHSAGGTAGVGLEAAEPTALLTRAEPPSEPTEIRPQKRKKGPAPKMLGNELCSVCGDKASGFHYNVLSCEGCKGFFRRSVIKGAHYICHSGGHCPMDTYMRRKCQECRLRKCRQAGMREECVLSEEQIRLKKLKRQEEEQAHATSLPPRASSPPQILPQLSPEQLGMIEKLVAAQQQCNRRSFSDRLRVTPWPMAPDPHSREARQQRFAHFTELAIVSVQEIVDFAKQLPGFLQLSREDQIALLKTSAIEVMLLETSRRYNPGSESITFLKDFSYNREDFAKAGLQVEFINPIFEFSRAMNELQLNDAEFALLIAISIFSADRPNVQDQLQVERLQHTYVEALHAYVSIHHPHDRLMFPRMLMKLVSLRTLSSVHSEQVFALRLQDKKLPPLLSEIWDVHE
Cellular tumor antigen p53 (Homo sapiens), sequence (P04637 whole entry, looked up): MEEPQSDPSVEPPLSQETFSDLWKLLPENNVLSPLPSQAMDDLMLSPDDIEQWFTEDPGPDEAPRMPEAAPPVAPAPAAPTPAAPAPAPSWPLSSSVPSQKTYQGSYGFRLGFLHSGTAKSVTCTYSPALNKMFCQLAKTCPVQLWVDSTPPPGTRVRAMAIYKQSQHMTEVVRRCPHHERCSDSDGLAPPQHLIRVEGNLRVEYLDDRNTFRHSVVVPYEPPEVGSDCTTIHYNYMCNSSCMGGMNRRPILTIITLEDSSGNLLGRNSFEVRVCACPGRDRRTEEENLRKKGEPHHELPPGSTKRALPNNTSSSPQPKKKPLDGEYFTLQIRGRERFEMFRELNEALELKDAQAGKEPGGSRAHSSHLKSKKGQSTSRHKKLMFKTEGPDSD
Hepatocyte nuclear factor 4-alpha (Homo sapiens), sequence (P41235 whole entry, looked up, the tested form may be a part): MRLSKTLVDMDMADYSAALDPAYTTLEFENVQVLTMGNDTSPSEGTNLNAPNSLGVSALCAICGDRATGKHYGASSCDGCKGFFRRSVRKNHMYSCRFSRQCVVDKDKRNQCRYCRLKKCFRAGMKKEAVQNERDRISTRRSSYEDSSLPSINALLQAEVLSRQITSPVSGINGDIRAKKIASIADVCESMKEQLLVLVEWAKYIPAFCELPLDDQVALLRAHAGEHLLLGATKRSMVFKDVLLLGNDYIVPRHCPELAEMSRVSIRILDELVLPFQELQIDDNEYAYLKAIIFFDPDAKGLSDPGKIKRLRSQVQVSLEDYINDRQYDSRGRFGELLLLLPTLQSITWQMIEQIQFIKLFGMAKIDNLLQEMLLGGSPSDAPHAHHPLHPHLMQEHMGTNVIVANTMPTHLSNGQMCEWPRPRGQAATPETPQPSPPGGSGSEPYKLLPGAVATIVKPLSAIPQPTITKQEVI
Transcriptional activator Myb (Homo sapiens), sequence (P10242 whole entry, looked up): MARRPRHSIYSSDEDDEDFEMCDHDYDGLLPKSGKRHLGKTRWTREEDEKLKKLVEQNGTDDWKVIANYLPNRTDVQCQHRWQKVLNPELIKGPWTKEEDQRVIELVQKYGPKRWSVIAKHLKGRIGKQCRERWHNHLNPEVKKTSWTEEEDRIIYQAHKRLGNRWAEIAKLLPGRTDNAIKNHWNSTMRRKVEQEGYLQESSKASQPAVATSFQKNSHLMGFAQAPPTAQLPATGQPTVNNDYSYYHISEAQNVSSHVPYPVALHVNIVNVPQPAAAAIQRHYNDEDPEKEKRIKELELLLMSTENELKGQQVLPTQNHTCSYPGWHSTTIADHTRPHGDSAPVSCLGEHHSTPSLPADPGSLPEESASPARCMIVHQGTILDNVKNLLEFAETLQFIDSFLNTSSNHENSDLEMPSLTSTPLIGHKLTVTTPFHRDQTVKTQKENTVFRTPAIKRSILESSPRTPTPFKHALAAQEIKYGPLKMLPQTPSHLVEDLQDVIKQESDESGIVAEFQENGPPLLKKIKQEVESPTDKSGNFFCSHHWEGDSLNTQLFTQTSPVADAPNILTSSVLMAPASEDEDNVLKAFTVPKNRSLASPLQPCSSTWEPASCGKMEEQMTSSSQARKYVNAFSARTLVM
Nuclear respiratory factor 1 (Homo sapiens), sequence (Q16656 whole entry, looked up): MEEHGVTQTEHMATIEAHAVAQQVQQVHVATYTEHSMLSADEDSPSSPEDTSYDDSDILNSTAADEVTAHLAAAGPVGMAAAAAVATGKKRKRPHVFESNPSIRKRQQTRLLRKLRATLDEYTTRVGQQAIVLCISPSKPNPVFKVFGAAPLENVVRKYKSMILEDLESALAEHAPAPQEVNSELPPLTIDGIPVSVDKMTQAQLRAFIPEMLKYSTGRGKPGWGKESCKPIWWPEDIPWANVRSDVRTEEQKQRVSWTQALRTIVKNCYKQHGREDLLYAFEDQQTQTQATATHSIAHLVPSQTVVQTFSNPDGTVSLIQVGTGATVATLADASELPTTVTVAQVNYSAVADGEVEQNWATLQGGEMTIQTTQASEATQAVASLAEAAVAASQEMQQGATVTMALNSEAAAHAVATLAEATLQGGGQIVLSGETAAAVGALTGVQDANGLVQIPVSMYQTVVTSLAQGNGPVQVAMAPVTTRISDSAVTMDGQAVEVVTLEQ
Glucocorticoid receptor (Homo sapiens), sequence (P04150 whole entry, looked up): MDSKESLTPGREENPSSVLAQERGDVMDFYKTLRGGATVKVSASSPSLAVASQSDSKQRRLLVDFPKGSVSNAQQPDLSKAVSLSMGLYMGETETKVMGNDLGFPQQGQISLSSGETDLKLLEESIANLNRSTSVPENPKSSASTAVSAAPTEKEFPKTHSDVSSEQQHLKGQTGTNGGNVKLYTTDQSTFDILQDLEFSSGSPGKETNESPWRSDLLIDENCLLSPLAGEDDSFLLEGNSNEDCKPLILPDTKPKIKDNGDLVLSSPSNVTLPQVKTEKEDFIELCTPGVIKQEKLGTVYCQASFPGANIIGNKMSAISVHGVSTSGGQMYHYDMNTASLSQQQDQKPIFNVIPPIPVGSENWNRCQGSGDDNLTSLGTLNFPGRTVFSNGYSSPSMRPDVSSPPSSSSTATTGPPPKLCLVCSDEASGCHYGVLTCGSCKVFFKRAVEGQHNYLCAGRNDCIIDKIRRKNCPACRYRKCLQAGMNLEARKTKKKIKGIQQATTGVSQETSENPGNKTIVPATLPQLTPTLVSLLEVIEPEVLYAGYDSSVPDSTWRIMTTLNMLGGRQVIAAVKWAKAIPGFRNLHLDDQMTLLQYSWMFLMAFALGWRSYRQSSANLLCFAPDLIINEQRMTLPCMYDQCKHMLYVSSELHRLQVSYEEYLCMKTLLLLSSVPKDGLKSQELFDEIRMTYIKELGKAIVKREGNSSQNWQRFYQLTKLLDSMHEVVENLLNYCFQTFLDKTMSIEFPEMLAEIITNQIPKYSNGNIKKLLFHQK

For the compound `COC(=O)N(C(=O)N1CO[C@@]2(C(=O)OC)Cc3cc(Cl)ccc3C2=N1)c1ccc(OC(F)(F)F)cc1`, the outcome in [1], in experiment [2], in experiment [3], in [4], in experiment [5] and in experiment [6] was inactive. In addition, the result in experiment [7], in experiment [8], in [11], in experiment [12], in [13] and in [14] was inactive. The AC50 was 4.35 µM (active) in experiment [9] and 1.71 µM (active) in experiment [10].
As to `CCN(CC)c1nc(C)cc(OP(=S)(OC)OC)n1`, the compound was classed as inactive in [15], in [2], in experiment [3], in experiment [5], in experiment [6] and in [7]. Also, the outcome in [8], in [16], in experiment [9], in experiment [11], in experiment [12] and in experiment [13] was inactive. Further, the outcome in experiment [14] was inactive. Besides, the values for the AC50 in experiment [4] and in [10] were 62.9 µM (active) and 8.94 µM (active), respectively.
Take `O=C1C2CC=CCC2C(=O)N1SC(Cl)(Cl)Cl` (configuration not stated): the compound was classed as inactive in experiment [15], in experiment [17], in experiment [2], in experiment [3], in [18] and in experiment [5]. In addition, the compound was classed as inactive in experiment [6], in experiment [7], in experiment [8], in [16], in [9] and in experiment [10]. The compound was classed as inactive in experiment [11], in experiment [12] and in experiment [13]. In addition, the AC50 in experiment [14] was 26.6 µM (active).
For the compound `CCSC(=O)N1CCCCCC1`, the outcome in [15], in experiment [17], in experiment [2], in experiment [4], in experiment [5] and in experiment [6] was inactive. For the same compound, the result in [7], in [8], in experiment [16], in experiment [9], in experiment [10] and in [11] was inactive. Moreover, the outcome in experiment [12], in experiment [13] and in [14] was inactive.
Turning to `CO/N=C(/C1=NOCCO1)c1ccccc1Oc1ncnc(Oc2ccccc2Cl)c1F`, the compound was classed as inactive in experiment [1], in experiment [19], in experiment [17], in [2], in experiment [3] and in [4]. The result in experiment [5], in experiment [7], in [8], in experiment [16], in [11] and in [12] was inactive. For the same compound, the outcome in [14] was inactive. For the same compound, the concentration at half-maximal activity (AC50) was 5.54 µM (active) in experiment [6], 0.946 µM (active) in experiment [9], 0.833 µM (active) in [10] and 5.95 µM (active) in experiment [13].

In general, AC50 refers to the concentration at which the activity in the assay is half-maximal.
